# Experiments:
# Assay in all cases: DAPPL (digital affinity profiling via proximity ligation, sequencing); 10 mM Tris-HCl pH 7.5, 50 mM NaCl, 1 mM DTT, 4% glycerol, room temperature, 30 min; GST-TFs on glutathione beads, 16-mer random dsDNA library, 0.1% formaldehyde crosslink after washing; high values mean tight binding
# [1] = target: T1, FLI1 (Homo sapiens, UniProt Q01543 1-452); details: protein: recombinant; tags: N-terminal GST; dsDNA, one strand shown
# T1 sequence: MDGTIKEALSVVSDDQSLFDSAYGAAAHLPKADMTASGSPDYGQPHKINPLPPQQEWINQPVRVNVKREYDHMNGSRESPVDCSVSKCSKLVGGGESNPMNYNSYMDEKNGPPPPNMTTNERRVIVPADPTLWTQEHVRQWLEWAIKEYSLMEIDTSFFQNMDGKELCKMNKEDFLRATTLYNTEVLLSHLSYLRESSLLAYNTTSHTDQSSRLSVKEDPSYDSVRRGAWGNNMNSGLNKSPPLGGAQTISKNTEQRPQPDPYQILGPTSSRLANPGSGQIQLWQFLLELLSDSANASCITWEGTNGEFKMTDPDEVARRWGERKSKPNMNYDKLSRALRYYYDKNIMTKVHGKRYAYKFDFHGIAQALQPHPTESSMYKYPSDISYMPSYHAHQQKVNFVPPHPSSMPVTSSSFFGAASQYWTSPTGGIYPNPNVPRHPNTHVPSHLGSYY
# Summary of the method: (§1)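 Binding signal is defined as a hexamer's read frequency for one factor over its frequency for the tag-only sample. To obtain reads, GST-fused human transcription factors were expressed in yeast, captured on glutathione beads, barcoded with DNA and pooled with that sample. Pools met 200 nmole of a 16-mer random double-stranded DNA library in Tris/NaCl/DTT/glycerol buffer for 30 min at room temperature before washing, 0.1% formaldehyde crosslinking, proximity ligation (BsaI/T4 ligase, 1 h, 37 °C), PCR and Illumina NextSeq500 sequencing.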
# [2] = target: T2, ELK1 (Homo sapiens, UniProt P19419 1-428); details: protein: recombinant; tags: N-terminal GST; dsDNA, one strand shown
# T2 sequence: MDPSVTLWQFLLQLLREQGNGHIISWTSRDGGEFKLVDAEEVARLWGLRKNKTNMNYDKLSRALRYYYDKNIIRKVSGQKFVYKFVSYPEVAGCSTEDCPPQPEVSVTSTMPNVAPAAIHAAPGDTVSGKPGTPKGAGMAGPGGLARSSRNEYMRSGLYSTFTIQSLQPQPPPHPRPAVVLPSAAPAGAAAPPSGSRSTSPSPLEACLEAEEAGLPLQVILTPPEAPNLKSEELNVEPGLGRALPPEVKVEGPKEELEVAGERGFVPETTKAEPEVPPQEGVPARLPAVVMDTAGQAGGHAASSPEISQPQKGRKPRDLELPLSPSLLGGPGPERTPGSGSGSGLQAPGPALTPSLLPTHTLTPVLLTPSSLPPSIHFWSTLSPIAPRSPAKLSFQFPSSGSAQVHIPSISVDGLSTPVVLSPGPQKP
# Summary of the method: as §1
# [3] = target: T3, GABPA (Homo sapiens, UniProt Q06546 1-454); details: protein: recombinant; tags: N-terminal GST; dsDNA, one strand shown
# T3 sequence: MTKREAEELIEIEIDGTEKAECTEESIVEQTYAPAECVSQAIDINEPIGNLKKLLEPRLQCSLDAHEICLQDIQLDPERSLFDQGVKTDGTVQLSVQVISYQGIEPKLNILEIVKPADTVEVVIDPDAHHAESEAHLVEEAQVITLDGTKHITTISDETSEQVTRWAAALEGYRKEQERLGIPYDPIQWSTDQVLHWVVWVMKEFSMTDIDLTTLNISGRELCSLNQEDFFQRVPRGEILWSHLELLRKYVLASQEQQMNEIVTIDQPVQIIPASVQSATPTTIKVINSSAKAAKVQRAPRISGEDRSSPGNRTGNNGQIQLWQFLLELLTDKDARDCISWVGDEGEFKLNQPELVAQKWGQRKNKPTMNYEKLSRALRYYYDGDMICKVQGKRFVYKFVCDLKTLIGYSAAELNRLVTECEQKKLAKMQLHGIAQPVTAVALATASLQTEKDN
# Summary of the method: as §1
# [4] = target: T4, ERG (Homo sapiens, UniProt P11308 1-479); details: protein: recombinant; tags: N-terminal GST; dsDNA, one strand shown
# T4 sequence: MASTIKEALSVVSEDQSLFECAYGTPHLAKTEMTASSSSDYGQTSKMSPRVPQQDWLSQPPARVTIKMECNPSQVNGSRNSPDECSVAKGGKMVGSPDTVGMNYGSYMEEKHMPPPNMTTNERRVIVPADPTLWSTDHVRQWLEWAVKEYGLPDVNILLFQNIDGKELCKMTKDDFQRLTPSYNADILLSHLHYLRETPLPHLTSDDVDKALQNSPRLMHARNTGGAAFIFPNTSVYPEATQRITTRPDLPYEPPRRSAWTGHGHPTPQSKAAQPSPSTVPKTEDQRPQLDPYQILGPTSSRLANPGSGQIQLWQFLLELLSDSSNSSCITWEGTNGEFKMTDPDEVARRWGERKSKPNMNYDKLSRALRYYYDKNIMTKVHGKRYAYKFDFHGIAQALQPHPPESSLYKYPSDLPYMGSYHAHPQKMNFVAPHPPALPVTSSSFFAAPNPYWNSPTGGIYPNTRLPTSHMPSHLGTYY
# Summary of the method: as §1
# [5] = target: ELF1 (Homo sapiens, UniProt P32519 1-619); details: protein: recombinant; tags: N-terminal GST; dsDNA, one strand shown
# Chain of ELF1 (P32519 whole entry): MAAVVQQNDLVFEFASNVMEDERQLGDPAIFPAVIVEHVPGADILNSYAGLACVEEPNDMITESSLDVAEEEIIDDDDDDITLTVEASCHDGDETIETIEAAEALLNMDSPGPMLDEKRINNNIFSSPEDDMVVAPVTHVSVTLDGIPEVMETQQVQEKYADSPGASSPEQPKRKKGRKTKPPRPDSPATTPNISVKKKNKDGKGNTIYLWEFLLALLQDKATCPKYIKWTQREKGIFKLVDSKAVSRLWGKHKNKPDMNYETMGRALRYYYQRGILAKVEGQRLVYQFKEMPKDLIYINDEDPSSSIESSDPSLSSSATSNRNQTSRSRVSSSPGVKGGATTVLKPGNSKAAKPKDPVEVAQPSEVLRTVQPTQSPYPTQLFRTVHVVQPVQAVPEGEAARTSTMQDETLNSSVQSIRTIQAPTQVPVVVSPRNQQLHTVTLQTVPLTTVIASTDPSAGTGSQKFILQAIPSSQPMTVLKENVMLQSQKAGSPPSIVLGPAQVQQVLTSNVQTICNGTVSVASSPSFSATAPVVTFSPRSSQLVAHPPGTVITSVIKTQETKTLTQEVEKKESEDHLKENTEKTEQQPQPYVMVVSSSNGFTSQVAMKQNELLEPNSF
# Summary of the method: as §1
# [6] = target: T5, EHF (Homo sapiens, UniProt Q9NZC4 1-300); details: protein: recombinant; tags: N-terminal GST; dsDNA, one strand shown
# T5 sequence: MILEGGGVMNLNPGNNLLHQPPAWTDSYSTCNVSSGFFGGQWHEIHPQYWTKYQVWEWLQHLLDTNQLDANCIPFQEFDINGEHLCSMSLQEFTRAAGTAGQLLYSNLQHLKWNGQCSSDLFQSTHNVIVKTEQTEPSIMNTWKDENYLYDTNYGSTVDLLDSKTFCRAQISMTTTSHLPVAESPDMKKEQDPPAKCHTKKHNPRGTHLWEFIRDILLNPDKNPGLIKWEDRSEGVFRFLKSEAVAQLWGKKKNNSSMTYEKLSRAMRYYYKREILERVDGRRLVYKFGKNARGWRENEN
# Summary of the method: as §1
# [7] = target: SPI1 (Homo sapiens, UniProt P17947 1-270); details: protein: recombinant; tags: N-terminal GST; dsDNA, one strand shown
# Summary of the method: as §1
# [8] = target: SPIB (Homo sapiens, UniProt Q01892 1-262); details: protein: recombinant; tags: N-terminal GST; dsDNA, one strand shown
# Chain of SPIB (Q01892 whole entry): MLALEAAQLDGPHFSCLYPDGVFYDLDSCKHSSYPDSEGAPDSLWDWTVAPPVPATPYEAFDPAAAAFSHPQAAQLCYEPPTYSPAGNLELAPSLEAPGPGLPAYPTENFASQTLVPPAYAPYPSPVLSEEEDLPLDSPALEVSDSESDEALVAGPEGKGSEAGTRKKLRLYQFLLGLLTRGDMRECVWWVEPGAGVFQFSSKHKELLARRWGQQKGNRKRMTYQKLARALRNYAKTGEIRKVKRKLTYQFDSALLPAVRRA
# Summary of the method: as §1
# [9] = target: T6, ELK3 (Homo sapiens, UniProt P41970 1-407); details: protein: recombinant; tags: N-terminal GST; dsDNA, one strand shown
# T6 sequence: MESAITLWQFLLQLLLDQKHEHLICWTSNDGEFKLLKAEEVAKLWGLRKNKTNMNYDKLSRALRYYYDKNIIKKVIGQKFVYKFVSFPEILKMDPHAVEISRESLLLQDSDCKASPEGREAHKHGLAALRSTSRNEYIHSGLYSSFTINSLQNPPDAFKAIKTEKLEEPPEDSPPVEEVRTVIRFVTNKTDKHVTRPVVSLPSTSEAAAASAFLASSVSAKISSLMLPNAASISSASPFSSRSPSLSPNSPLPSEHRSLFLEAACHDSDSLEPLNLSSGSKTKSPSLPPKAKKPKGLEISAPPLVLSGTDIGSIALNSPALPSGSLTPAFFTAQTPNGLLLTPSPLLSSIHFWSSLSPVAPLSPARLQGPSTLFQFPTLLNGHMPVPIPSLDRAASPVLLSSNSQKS
# Summary of the method: as §1
# [10] = target: T7, FEV (Homo sapiens, UniProt Q99581 1-238); details: protein: recombinant; tags: N-terminal GST; dsDNA, one strand shown
# T7 sequence: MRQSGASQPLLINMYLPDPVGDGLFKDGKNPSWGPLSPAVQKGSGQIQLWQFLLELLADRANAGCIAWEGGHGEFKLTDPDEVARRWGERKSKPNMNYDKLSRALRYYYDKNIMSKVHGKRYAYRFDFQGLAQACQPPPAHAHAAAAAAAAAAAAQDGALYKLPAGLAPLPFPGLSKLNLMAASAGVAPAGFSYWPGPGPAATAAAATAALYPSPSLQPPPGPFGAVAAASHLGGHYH
# Summary of the method: as §1
# [11] = target: ETV5 (Homo sapiens, UniProt P41161 1-510); details: protein: recombinant; tags: N-terminal GST; dsDNA, one strand shown
# Chain of ETV5 (P41161 whole entry): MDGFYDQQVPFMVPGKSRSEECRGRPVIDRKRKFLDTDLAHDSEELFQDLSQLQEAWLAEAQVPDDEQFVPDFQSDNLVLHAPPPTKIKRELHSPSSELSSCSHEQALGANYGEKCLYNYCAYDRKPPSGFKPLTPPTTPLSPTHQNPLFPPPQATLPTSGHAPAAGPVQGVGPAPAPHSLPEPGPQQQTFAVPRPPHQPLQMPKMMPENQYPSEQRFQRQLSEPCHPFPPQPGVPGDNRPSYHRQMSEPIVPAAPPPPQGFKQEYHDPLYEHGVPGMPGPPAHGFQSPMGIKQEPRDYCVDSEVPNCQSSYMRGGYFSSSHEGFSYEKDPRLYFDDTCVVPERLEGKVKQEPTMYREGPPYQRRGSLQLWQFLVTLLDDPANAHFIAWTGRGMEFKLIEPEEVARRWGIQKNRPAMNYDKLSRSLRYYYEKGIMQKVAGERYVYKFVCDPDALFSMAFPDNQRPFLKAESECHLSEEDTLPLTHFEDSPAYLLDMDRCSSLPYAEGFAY
# Summary of the method: as §1
# [12] = target: HSF1 (Homo sapiens, UniProt Q00613 1-529); details: protein: recombinant; tags: N-terminal GST; chain copies: 3; dsDNA, one strand shown
# Chain of HSF1 (Q00613 whole entry): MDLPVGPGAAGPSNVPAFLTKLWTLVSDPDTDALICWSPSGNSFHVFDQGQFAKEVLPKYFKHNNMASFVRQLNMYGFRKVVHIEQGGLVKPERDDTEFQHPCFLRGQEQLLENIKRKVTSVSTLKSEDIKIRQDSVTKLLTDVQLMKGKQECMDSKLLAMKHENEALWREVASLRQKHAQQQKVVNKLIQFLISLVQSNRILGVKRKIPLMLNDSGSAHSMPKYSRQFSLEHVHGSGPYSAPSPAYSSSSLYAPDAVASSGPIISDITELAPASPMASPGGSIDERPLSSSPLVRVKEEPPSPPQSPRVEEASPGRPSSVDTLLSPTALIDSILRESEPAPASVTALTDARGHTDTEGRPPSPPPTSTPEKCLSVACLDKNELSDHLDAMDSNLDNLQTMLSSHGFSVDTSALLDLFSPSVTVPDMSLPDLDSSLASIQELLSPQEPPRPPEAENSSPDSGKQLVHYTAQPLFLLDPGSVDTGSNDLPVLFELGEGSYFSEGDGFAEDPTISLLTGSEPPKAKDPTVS
# Summary of the method: as §1
# [13] = target: T8, SPIC (Homo sapiens, UniProt Q8N5J4 1-248); details: protein: recombinant; tags: N-terminal GST; dsDNA, one strand shown
# T8 sequence: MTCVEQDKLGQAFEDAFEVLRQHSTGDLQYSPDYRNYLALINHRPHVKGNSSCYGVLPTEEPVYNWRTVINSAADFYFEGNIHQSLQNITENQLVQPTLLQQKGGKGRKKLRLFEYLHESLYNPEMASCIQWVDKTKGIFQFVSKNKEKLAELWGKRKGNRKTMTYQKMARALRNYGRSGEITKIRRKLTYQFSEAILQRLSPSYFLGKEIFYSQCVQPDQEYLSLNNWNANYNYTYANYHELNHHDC
# Summary of the method: as §1
# [14] = target: ELF4 (Homo sapiens, UniProt Q99607 1-663); details: protein: recombinant; tags: N-terminal GST; dsDNA, one strand shown
# Chain of ELF4 (Q99607 whole entry): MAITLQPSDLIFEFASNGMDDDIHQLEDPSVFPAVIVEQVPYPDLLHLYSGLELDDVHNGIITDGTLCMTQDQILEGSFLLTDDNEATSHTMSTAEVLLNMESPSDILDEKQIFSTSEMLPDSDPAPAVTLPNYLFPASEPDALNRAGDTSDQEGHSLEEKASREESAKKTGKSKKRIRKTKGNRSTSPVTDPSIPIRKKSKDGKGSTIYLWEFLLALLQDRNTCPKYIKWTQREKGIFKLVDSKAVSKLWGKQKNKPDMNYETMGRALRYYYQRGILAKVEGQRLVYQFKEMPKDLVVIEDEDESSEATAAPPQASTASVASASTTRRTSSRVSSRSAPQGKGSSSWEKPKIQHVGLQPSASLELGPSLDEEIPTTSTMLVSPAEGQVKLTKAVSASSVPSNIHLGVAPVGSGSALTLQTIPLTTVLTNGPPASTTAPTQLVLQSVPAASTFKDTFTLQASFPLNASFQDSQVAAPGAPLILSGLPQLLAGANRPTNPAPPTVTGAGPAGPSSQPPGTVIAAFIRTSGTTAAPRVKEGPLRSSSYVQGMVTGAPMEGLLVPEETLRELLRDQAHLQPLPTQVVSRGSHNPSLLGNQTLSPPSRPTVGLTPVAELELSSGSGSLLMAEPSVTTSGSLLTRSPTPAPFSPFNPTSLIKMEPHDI
# Summary of the method: as §1
# [15] = target: T9, ELK4 (Homo sapiens, UniProt P28324-2 1-405); details: protein: recombinant; tags: N-terminal GST; dsDNA, one strand shown
# T9 sequence: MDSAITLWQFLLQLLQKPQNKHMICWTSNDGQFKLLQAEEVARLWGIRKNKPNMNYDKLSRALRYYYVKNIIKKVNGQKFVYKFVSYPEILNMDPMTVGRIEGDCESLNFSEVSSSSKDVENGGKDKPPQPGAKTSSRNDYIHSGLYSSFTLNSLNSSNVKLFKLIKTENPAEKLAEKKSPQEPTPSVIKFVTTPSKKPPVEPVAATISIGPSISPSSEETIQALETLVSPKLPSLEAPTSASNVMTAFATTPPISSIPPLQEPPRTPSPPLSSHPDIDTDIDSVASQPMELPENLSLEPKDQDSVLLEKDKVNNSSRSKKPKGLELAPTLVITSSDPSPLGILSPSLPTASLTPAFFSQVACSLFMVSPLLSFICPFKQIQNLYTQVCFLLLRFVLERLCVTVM
# Summary of the method: as §1
# [16] = target: T10, ETV2 (Homo sapiens, UniProt O00321 1-342); details: protein: recombinant; tags: N-terminal GST; dsDNA, one strand shown
# T10 sequence: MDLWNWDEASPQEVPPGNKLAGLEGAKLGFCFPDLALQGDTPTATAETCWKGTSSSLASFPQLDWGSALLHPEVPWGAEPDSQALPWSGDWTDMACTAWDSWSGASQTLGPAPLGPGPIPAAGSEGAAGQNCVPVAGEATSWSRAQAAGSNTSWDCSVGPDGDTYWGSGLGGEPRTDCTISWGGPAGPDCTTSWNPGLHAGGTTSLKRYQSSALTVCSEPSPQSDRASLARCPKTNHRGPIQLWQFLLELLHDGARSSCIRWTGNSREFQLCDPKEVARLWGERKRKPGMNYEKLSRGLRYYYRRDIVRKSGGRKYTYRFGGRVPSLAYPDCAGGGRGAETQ
# Summary of the method: as §1
# [17] = target: T11, ELF3 (Homo sapiens, UniProt P78545 1-371); details: protein: recombinant; tags: N-terminal GST; dsDNA, one strand shown
# T11 sequence: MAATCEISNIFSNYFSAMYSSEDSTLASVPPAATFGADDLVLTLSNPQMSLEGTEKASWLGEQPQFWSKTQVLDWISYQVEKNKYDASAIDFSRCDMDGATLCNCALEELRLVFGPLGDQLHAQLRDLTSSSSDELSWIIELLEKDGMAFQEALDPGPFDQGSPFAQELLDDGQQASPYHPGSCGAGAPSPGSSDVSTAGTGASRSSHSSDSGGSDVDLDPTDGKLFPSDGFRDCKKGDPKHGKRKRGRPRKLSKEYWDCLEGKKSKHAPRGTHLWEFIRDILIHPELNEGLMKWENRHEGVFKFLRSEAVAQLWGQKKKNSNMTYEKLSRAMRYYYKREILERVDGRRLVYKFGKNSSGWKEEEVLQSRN
# Summary of the method: as §1
# [18] = target: CRX (Homo sapiens, UniProt O43186 1-299); details: protein: recombinant; tags: N-terminal GST; dsDNA, one strand shown
# Chain of CRX (O43186 whole entry): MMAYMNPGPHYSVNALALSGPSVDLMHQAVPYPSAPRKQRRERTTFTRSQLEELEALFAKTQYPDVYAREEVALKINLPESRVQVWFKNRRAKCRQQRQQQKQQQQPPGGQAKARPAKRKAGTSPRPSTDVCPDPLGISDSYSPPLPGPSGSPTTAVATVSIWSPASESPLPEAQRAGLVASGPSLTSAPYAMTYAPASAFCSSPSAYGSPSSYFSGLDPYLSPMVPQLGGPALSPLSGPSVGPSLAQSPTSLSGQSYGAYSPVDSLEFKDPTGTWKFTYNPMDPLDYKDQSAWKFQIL
# Summary of the method: as §1
# [19] = target: ETV1 (Homo sapiens, UniProt P50549 1-477); details: protein: recombinant; tags: N-terminal GST; dsDNA, one strand shown
# Chain of ETV1 (P50549 whole entry): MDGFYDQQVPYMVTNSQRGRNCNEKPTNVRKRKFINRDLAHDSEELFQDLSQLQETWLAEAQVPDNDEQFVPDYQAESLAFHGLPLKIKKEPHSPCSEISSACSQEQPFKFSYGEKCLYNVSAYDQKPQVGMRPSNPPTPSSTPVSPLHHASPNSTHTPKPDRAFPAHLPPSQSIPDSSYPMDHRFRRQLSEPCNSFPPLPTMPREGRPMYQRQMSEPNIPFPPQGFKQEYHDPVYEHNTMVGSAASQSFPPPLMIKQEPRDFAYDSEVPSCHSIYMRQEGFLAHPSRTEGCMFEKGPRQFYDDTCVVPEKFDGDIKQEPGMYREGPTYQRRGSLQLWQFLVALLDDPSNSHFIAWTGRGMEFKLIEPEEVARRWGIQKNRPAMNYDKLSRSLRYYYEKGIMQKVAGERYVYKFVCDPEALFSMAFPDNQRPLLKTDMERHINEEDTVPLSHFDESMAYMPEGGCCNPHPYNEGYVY
# Summary of the method: as §1
sequence,measurement,setting,value
CTCTAT,binding signal,[1],"1.09 fold enrichment (6-mer frequency, TF over GST control)"
same,binding signal,[2],"1.22 fold enrichment (6-mer frequency, TF over GST control)"
same,binding signal,[3],"1.2 fold enrichment (6-mer frequency, TF over GST control)"
same,binding signal,[4],"1.17 fold enrichment (6-mer frequency, TF over GST control)"
same,binding signal,[5],"1.22 fold enrichment (6-mer frequency, TF over GST control)"
same,binding signal,[6],"1.09 fold enrichment (6-mer frequency, TF over GST control)"
same,binding signal,[7],"1.16 fold enrichment (6-mer frequency, TF over GST control)"
same,binding signal,[8],"1.17 fold enrichment (6-mer frequency, TF over GST control)"
same,binding signal,[9],"1.11 fold enrichment (6-mer frequency, TF over GST control)"
same,binding signal,[10],"1.11 fold enrichment (6-mer frequency, TF over GST control)"
same,binding signal,[11],"1.15 fold enrichment (6-mer frequency, TF over GST control)"
same,binding signal,[12],"1.11 fold enrichment (6-mer frequency, TF over GST control)"
same,binding signal,[13],"1.05 fold enrichment (6-mer frequency, TF over GST control)"
same,binding signal,[14],"1.18 fold enrichment (6-mer frequency, TF over GST control)"
same,binding signal,[15],"1.19 fold enrichment (6-mer frequency, TF over GST control)"
same,binding signal,[16],"1.21 fold enrichment (6-mer frequency, TF over GST control)"
same,binding signal,[17],"1.2 fold enrichment (6-mer frequency, TF over GST control)"
same,binding signal,[18],"1.1 fold enrichment (6-mer frequency, TF over GST control)"
same,binding signal,[19],"1.13 fold enrichment (6-mer frequency, TF over GST control)"
